# Screens as filed in PubChem.
# SKKanGAS inh = SKKanGAS growth inhibition; S. pyogenes SKKanGAS, kanamycin growth, BacTiter-Glo, 6 h; inhibition, % at 7.5 µM; 1.3% of 300,000 active;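 active means mean replicate score, as percent of positive control median, at least 50; inconclusive means mean below 50 but one replicate at or above 50; inactive means mean and every replicate below 50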;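 further: strain carries kanamycin resistance gene driven by streptokinase promoter and grows in 40 µg/ml kanamycin; loss of luminescence reflects streptokinase promoter inhibition or plain growth inhibition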
# KLF5 inh = suppresses KLF5 promoter-driven expression; DLD-1 KLF5 promoter-luciferase reporter, luminescence; AID 1700; inhibition, % at 5 µM; 0.23% of 290,000 active;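 active means inhibition above a per-plate limit of that plate's mean compound inhibition plus 3 SD, cut at about 60% in these data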;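 further: higher means less KLF5 promoter-driven luciferase light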
# CSC inhib = blocks cancer stem cells; 1.1% of 300,000 active; AID 2717; cancer stem cell-like cells viability, luminescence; inhibition, % at 7.5 µM; in the data active means inhibition above about 75%; inconclusive means no clear call, values can overlap the other calls; tested in HMLE shEcad cells
# aSyn UTR inh = 5' untranslated region of α-synuclein, MLPCN primary screen; alpha-synuclein 5'UTR reporter, inhibitor activity; inhibition, % (tested at 7.5 µM); 0.82% of 300,000 active; AID 1813; in the data active means inhibition above about 60%; inconclusive means no clear call, values can overlap the other calls;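 further: H4 neuroglioblastoma cells stably carrying SNCA 5'UTR luciferase fusion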
# IEC-6 cytotox = IEC-6 cytotoxicity, counter-screen for KLF5 inhibitors; 0.78% of 290,000 active; luminescence viability; inhibition, % at 5 µM; in the data active means inhibition above about 22%
# A number is an active result; i = inactive; ? = inconclusive; nt = not tested or not shown. An excerpt weighted towards active compounds, which were near 3% of everything screened.
SMILES,SKKanGAS inh,KLF5 inh,CSC inhib,aSyn UTR inh,IEC-6 cytotox
O=C(N=Nc1c(O)[nH]c2ccccc12)c1ccccc1NS(=O)(=O)c1cccs1,i,i,i,i,i
COc1ccc(N/C=C/C(=O)c2ccc(OC)c(OC)c2)cc1,i,i,i,i,i
COCCNC(=O)CCC1CCN(Cc2cccc(Oc3ccccc3)c2)CC1,i,i,i,i,i
Cc1c(O)ccc2c(CN3CCN(Cc4ccccc4)CC3)cc(=O)oc12,i,i,i,i,i
Cc1ccc(/C=N/Nc2nncc(-c3ccccc3)n2)o1,i,i,nt,i,i
C=CCc1cccc(/C=N/NC(=O)C(C)Nc2cccc(C)c2)c1O (centres undefined),59.6,i,i,i,i
CC(/C=C1\SC(=S)N(NS(=O)(=O)c2ccc(C)cc2)C1=O)=C\c1ccccc1,78,i,i,i,i
Oc1c(N=NC(=S)Nc2ccccc2F)c2ccccc2n1Cc1ccc(F)cc1,66,i,i,i,i
O=C(N/N=C/c1c(Cl)cccc1Cl)c1cccc(F)c1,i,i,i,i,i
COc1ccccc1N(C)S(=O)(=O)c1ccc(C(=O)OCC(=O)c2c[nH]c3ccccc23)cc1,i,i,i,i,i
Cc1ccc2c(c1)C(=O)C(=O)N2CCCOc1ccccc1C,i,i,i,i,i
O=C(NC(=S)NNC(=O)c1cnccn1)c1ccc(Cl)cc1,i,i,94,?,i
C(=N\Nc1nc2ccccc2s1)/c1ccccn1,75,i,94,101,i
Cc1ccc(NC(=O)CSc2n[nH]c(-c3ccccn3)n2)cc1,i,i,i,?,i
CC(C)(C)OC(=O)NCc1ccc(NC(=O)c2nc[nH]c2C(=O)NCCCNC(=O)c2[nH]cnc2C(=O)Nc2ccc(CNC(=O)OC(C)(C)C)cc2)cc1,nt,nt,114.0,nt,nt
O=C(NCCCN1CCOCC1)C(=O)N/N=C/c1ccccc1O,i,i,i,i,i
O=C(NC(=S)Nc1ccc(Cl)c(C(=O)O)c1)c1cccc(COc2ccccc2)c1,56,i,i,i,i
Cc1c(C(=O)N/N=C/c2ccc(N(C)C)cc2)[nH]c2ccc(Cl)cc12,i,i,i,73,i
C[C@@H]1CC=C[C@H]2[C@H]1C(=O)N(Cc1ccccc1)[C@H]2c1ccoc1,i,nt,i,i,nt
CCc1nnc(NS(=O)(=O)c2ccc(NC(=S)NC(=O)/C=C/c3ccc(C(C)C)cc3)cc2)s1,87.3,i,i,i,i
CCCCN(CCCC)C(=S)N/N=C/c1c(C)[nH]n(-c2ccccc2)c1=O,88,i,i,93,i
CCOc1ccccc1OCCCC(=O)N(CC)CC(=O)Nc1c(F)cccc1F,i,nt,i,i,nt
Cc1ccc(NC(=O)CC2(CC(=O)O)CCCC2)c(C)c1,i,i,nt,i,i
CCCCCCSc1cc(-c2nc3ccc(Cl)cn3c2NCCCC)ccc1OC,i,nt,i,i,nt
CC(C)(C)c1ccc(-c2cc(-c3ccccc3O)[nH]n2)cc1,104.2,i,i,i,i
SMILES,SKKanGAS inh,KLF5 inh,CSC inhib,aSyn UTR inh,IEC-6 cytotox
COc1ccc(OCC(=O)N2CCC3(CC2)CC(=O)c2ccccc2O3)cc1,i,nt,i,i,nt
COc1c(CC=C(C)C)cc(C2CC(=O)c3c(O)cc(O)cc3O2)cc1CC=C(C)C (centres undefined),101,nt,100,i,nt
O=C(CCc1ccccc1)NNC(=S)NC(=O)c1ccc(Cl)cc1,61,i,i,i,i
O=C(N/N=C/c1ccc(F)cc1)c1ccccc1,?,i,i,i,i
CN(C)CCCNc1cc(C(C)(C)C)nc2c(-c3ccc(Cl)cc3)cnn12,75,i,107,108,i
Cc1ccc2c(CN3CCCCC3)cc(=O)oc2c1C,i,i,i,i,i
Cc1cc(C)c2nc(NCCCNC(=S)NCCCN(C)C)c(C#N)cc2c1,i,i,i,96.4,i
CCN(CC)c1c([N+](=O)[O-])c(=O)n(C)c2ccccc12,i,i,i,i,i
COc1cc(/C=C2\S/C(=N/S(=O)(=O)c3ccccc3)NC2=O)c([N+](=O)[O-])cc1OC,68,i,i,i,i
Cc1cc(C)cc(NC(=O)Nc2ccc(NC(=O)c3ccccc3O)cc2)c1,i,i,92,i,i
CCCCNc1c(-c2ccc(OC)c(SC(C)CC)c2)nc2ccc(Cl)cn12 (centres undefined),nt,nt,i,nt,nt
c1ccc(-n2c3ccccc3c3ccccc32)cc1,58,i,i,i,i
CC(=O)c1c(C)[nH]c(C(=O)Nc2nc(-c3ccc(-c4ccccc4)cc3)cs2)c1C,52.0,i,i,i,i
Cc1ccc(NC(=O)c2ccc(OC(F)(F)F)cc2)cc1S(=O)(=O)N(C)C,i,i,i,i,i
CC(C)=CCc1c2c(c(O)c3c(=O)c4c(oc13)-c1cc(O)c(O)cc1OC4C=C(C)C)C=CC(C)(C)O2 (centres undefined),93,nt,i,i,nt
CCCCN(C)CC(O)Cn1cc(/C=C/C(=O)c2ccc(C)cc2)c2ccccc21 (centres undefined),i,i,82,i,i
CC(C)=CCc1c(-c2ccc(O)cc2O)oc2c3c(cc(O)c2c1=O)OC(C)(C)C=C3,108,nt,i,i,nt
Cc1cccc2sc(N(CCCN(C)C)C(=O)CN3C(=O)c4ccccc4C3=O)nc12,i,i,i,i,i
O=C(CCC1CCCN(Cc2ccc3c(c2)CCO3)C1)NCc1ccc(F)c(F)c1 (centres undefined),i,i,i,i,i
Cc1cc2c(cc1C)C(c1cc(Br)ccc1F)CC(=O)N2 (centres undefined),i,i,172,65,i
CCOC(=O)c1ccc(N2C(=O)C(O)=C(C(C)=O)C2c2ccc([N+](=O)[O-])cc2)cc1 (centres undefined),i,i,i,i,i
O=C1CCC/C(=N\NC(=O)c2ccc(COc3ccccc3-c3ccccc3)cc2)C1,i,i,i,i,i
Cc1ccc(-c2nc(NC(=O)c3nn(C)cc3[N+](=O)[O-])sc2C)cc1C,i,i,nt,i,i
O=[N+]([O-])c1ccc(N=Nc2ccc(O)cc2O)cc1,?,i,83,i,i
O=C(NCCNC(=O)C(c1ccccc1)c1ccccc1)c1ccco1,i,i,i,i,i
SMILES,SKKanGAS inh,KLF5 inh,CSC inhib,aSyn UTR inh,IEC-6 cytotox
COc1ccc(-c2csc3ncnc(N4CCN(c5ccccc5Cl)CC4)c23)cc1,55,i,i,i,i
COc1ccc(-c2cc(-c3ccc(C)cc3)n[nH]2)c(O)c1,77.1,i,i,i,i
COCC(C)n1c(SCc2cc(=O)n3cc(C)ccc3n2)nc2ccccc2c1=O (centres undefined),i,i,i,64,i
Cc1c(Br)c(C(=O)NNC(=O)c2ccc(C(C)(C)C)cc2)nn1C,i,i,i,i,i
COc1cccc(C2NC(c3cccc(OC)c3O)C(C)C(=O)C2C)c1O (centres undefined),i,i,i,i,i
CCN(CC)c1nc(Nc2ccc(Cl)cc2)nc(OCC#N)n1,i,i,i,70.0,i
COc1cccc(OC)c1C(=O)Nc1sc2c(c1C(N)=O)CCN(Cc1ccccc1)C2,i,i,i,i,i
O=S(=O)(N/N=C1/CC(c2ccccc2)Oc2ccccc21)c1ccc(Br)cc1 (centres undefined),i,i,89,i,i
O=C(NCCCNC(=O)c1cnccn1)c1ccc(Cl)cc1,i,i,i,i,i
Cc1nn2c(NCc3ccccn3)cc(C(C)(C)C)nc2c1-c1ccccc1,97,i,i,i,i
COc1cc(OC)cc(C(=O)NNC(=O)c2ccc3c(c2)OCCO3)c1,nt,nt,i,nt,nt
